# Bioassay records from PubChem.
# The list is not random: actives were taken first. Their share in the collection is about 18%.
# VP16 counter – inhibits Gal4-VP16 luciferase reporter, ROR gamma counter-screen; Drosophila S2 Gal4-VP16 UAS-luciferase, luminescence, 20 h; Potency, µM (highest dose often 53.6 µM), for the others: top-dose activity, negative = inhibition, actives largely listed as inhibitors; 310,000 tested, 3.5% active; AID 2546;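 also: Gal4-VP16 expression switched on by copper sulfate through the metallothionein promoter; potency is read from the fitted curve at half-maximal effect; nearly all actives have a fitted effect of over 50% in size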
# DT40 TDP1 no CPT – qHTS for Inhibitors of human tyrosyl-DNA phosphodiesterase 1 (TDP1): qHTS in cells in absence of CPT | Potency, µM (top dose mostly 46.2 µM), inactives show at the top dose activity change, negative = growth inhibition, usual class: inhibitors | DT40 Tdp1-/- hTDP1 cells, no CPT, ATP luminescence, 48 h | 420,000 tested, 15% active | AID 686978, 2013; also: potency is read from the fitted curve at half-maximal effect; nearly all actives have a fitted effect of over 55% in size
#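 Seeded 400 DT40-hTDP1 cells/well (vehicle DMSO, no 20 nM CPT); pinned compounds; ≥48 hr at 37 °C; CellTiter-Glo luminescence as viability measure.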
# IL-1B inflam inh – blocks inflammasome-driven IL-1 beta release; activity change, % at 57.5 µM; THP-1 LPS/ATP IL-1B secretion, AlphaLISA, 16 h; hits give low values; 360,000 tested, 4.7% active; in the data active = activity change below about -50%; inconclusive = mostly about -30% to -49%
#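 THP-1 cells pretreated 1 hr with compounds (up to 57.5 uM final), then stimulated with LPS (250 ng/mL final) plus ATP (1.25 mM final); secreted IL-1B measured by AlphaLISA after 16 hr, decreased signal indicating inhibition.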
# DT40 TDP1 CPT – DT40-hTDP1 cell growth loss with CPT; chicken DT40 Tdp1-/-;hTDP1 cells + 20 nM CPT, ATP luminescence, 48 h; Potency, µM (series often up to 46.2 µM), inactives show at the top dose activity change, negative = growth inhibition, most hits filed as inhibitors; 420,000 tested, 12% active; AID 686979; also: potency is read from the fitted curve at half-maximal effect; nearly all actives have a fitted effect of over 55% in size
#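 Chicken DT40 Tdp1-/- cells stably complemented with human TDP1 were seeded at 400 cells/well in medium containing 20 nM camptothecin, exposed to pin-transferred compounds, and grown at 37 °C for at least 48 hr. Viability was read as ATP luminescence.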
# LDHA inh – inhibitors of human lactate dehydrogenase A; 480,000 tested, 0.15% active; P00338; activity change, % (values are at about 110 or 230 µM); purified LDHA, NADH/diaphorase-resazurin fluorescence; hits give low values; in the data active = activity change below about -30%; inconclusive = mostly about -25% to -30%;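 also: plate controls were DMSO wells for no effect and wells without enzyme for full effect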
#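 Enzyme activity of human lactate dehydrogenase 5 (2 nM; 0.06 mM NADH, 0.2 mM pyruvate, 5 min, RT) is measured via a resazurin/diaphorase fluorescence readout of residual NADH.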
# RORgamma inh – inhibitors of mouse ROR gamma transcriptional activity. P51450. Drosophila S2 Gal4-RORgamma UAS-luciferase reporter, 20 h. Potency, µM (series often up to 53.6 µM), without a hit: at the highest dose activity change, negative = inhibition, actives largely listed as inhibitors. 310,000 tested, 5.4% active. AID 2551; also: potency is read from the fitted curve at half-maximal effect; nearly all actives have a fitted effect of over 60% in size
# Target sequence (P51450 whole entry, looked up, the tested form may be a part): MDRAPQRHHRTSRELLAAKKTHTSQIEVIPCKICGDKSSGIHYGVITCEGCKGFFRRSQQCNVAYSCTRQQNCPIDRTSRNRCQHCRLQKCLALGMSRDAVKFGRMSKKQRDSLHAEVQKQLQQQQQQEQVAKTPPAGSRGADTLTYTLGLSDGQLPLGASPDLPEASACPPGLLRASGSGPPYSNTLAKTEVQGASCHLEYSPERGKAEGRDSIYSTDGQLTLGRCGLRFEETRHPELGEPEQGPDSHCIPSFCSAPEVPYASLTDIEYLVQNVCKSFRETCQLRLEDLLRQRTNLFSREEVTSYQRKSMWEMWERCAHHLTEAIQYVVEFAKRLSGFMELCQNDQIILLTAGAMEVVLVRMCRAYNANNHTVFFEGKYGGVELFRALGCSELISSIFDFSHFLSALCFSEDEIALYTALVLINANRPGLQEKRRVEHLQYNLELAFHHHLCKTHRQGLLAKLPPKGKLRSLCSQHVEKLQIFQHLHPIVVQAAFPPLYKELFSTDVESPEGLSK
#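 Compounds are pin-transferred onto Drosophila Schneider cells expressing a copper-inducible Gal4–ROR gamma transactivation domain fusion. After 1 hr, copper sulfate is added to 700 uM final; luciferase is read 20 hr later.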
# Starred values were filed as active, the others as inactive; ? = inconclusive; / = not tested or not shown; [ ] = dose if it differs, or a comment. Unless noted, calls follow the shape of the dose curve; as a rule, active = well fitted curve in the direction sought with a large enough effect; inconclusive = small, poorly fitted or top-dose-only effect, or another doubt; inactive = no such curve, though single readings can be large; an effect the other way counts as inactive or inconclusive. Unless noted, % is scaled to controls: 0 for no effect and ±100 for the full control effect.
SMILES,VP16 counter,DT40 TDP1 no CPT,IL-1B inflam inh,DT40 TDP1 CPT,LDHA inh,RORgamma inh
O=C(N/N=C/c1ccc(OC(=O)c2cccs2)cc1)c1cccc(F)c1,4.2%,20.6µM*,-12.5,23.1µM*,-12.9,?
C[C@@H]1COc2c(N3CCN(C)CC3)c(F)cc3c(=O)c(C(=O)O)cn1c23,6.1%[17 µM],/,/,/,/,3.8%[16.9 µM]
Cc1nnsc1S(=O)c1ccc(Br)cc1 (stereo not drawn),-8.1%,?,-8.0,18.4µM*,-0.6,-25.8%
CC(C)(C)C1CCC(=NNc2nc3ccccc3[nH]2)CC1 (stereo not drawn),7.0%,?,74.6,-14.5%,2.2,17.8µM*
COc1ccc(S(=O)(=O)Nc2ccccc2Cl)cc1NC(C)=O,-13.3%,-26.8%,6.7,-4.5%,1.8,-11.9%
CCOCc1ccccc1Nc1ncnc2onc(-c3ccc(Cl)cc3)c12,/,?,/,0.0%,5.7,/
Cc1ccc(CNC(=O)C2CCCN(C(=O)Nc3ccc(F)cc3)C2)cc1 (stereo not drawn),0.6%,-20.9%,0.0,-23.5%,-7.7,-7.5%
CCC(CC)C(=O)c1c[nH]c(C(=O)NCc2ccccc2)c1,0.5%,-33.7%,-5.8,-27.5%,-5.7,8.3%
CN(Cc1cccc(Cl)c1Cl)C(C(=O)NC1CC1)c1ccc(F)cc1 (stereo not drawn),/,/,/,/,10.1,/
Nc1cc(N)nc(SCCC(=O)Nc2cccc(Cl)c2)n1,/,/,/,/,2.2,/
CCOc1ccccc1NC(=O)c1nc(-c2ccc(OC)cc2)n(-c2ccccc2)n1,/,/,/,/,11.3,/
CN1CCc2nc(SCC(=O)Nc3ccc(OC(F)(F)F)cc3)c(C#N)c(-c3cccs3)c2C1,-5.5%,23.1µM*,-24.9,14.6µM*,22.6,1.8%
CCc1ccc(CNC(=O)c2ccc3nc(C(C)C)oc3c2)cc1,/,?,/,?,-0.4,/
CCOC(=O)c1cnc2c(ccc3ccccc32)c1Nc1ccccc1O,/,?,/,20.6µM*,2.3,/
O=C(Nc1ccc(N2CCOCC2)cc1)C1CCN(C(=O)OCc2ccccc2)CC1,-0.3%,-21.0%,-11.6,2.0%,-3.8,18.0%
CC(=O)c1ccc(NC(=O)Nc2ccc(S(=O)(=O)N3CCCC3)cc2)cc1,-6.2%,14.6µM*,-108.3*,?,-6.9,25.1%
O=C(OCc1ccc([N+](=O)[O-])cc1)C1(c2cccc(F)c2)CCCC1,/,/,/,/,-0.2,/
O=C1CCSc2ccc(Cl)cc2N1Cc1cccc(Cl)c1,?,20.6µM*,13.0,?,2.9,2.0%
Cc1ccccc1-n1ccnc1SCC(=O)c1ccc(F)c(F)c1,/,/,/,/,-0.7,/
Cc1onc(-c2c(F)cccc2Cl)c1C(=O)OCC(=O)c1c[nH]c2ccccc12,?,18.4µM*,-52.2*,?,-9.2,?
O=S(=O)(Nc1ccc(N=Nc2ccc(O)c3ccccc23)cc1)c1ccccc1,?,?,-59.5*,?,14.0,6.0%
Cc1cc(CNC(=O)c2ccc(C)c([N+](=O)[O-])c2)c2ccccc2n1,0.5%,9.2µM*,56.3,13µM*,-2.4,?
COc1ccc(SC[C@H](Cc2ccccc2)N2CC[C@@H](O)CCC2=O)cc1,/,?,14.5,?,1.7,/
CNc1sc(C(C)=O)cc1C,/,/,/,/,-0.7,/
COc1ccc(C2NN=C(c3ccc(C)cc3)S2)cc1OC (stereo not drawn),?,-28.1%,8.8,-13.6%,-5.0,2µM*
SMILES,VP16 counter,DT40 TDP1 no CPT,IL-1B inflam inh,DT40 TDP1 CPT,LDHA inh,RORgamma inh
Cc1ccc(C)c(CN2CCC(CNC(=O)Nc3cccc(Cl)c3C)CC2)c1,-2.6%,?,-64.8*,?,-3.2,-35.1%
Cn1c(SCC(=O)NCc2ccc(F)cc2)ncc(C(=O)Nc2ccccc2)c1=O,/,?,30.0,?,1.0,/
O=C1CN(CCN2CC(=O)NC(=O)C2)CC(=O)N1,/,7.08µM*,/,7.94µM*,3.4,/
CCOC(=O)/C(C#N)=C\c1cc(Cl)c(OC)c(OCC)c1,/,/,/,/,6.3,/
O=C(O)COc1ccc(Oc2ccccc2)cc1,12.6µM*,9.2%,0.0,6.6%,-4.7,?
O=[N+]([O-])c1ccc2c(c1)C=C/C2=C\c1ccccc1,/,-10.9%,/,-19.4%,4.9,/
COc1ccc(N2CCN(C(=O)c3cc4c(-c5cccc(OC)c5)nn(C)c4s3)CC2)cc1,-30.0%,14.6µM*,0.0,?,4.3,17.7%
O=C(/C=C/c1ccc([N+](=O)[O-])cc1)c1cccnc1,22.4µM*,?,-13.6,14.6µM*,-8.8,?
S=C1NCN(CCc2ccccc2)CN1,-1.8%,-8.8%,9.2,-1.9%,-1.1,-18.6%
COc1cc2c(cc1OC)C1=NC(=O)CN1C(SCc1ccccc1C)=N2,-4.0%,10.3µM*,-4.5,10.3µM*,0.0,?
O=[N+]([O-])c1ccc(/C=[N+](\[O-])[C@@H]2CCCC[C@@H]2/[N+]([O-])=C/c2ccc([N+](=O)[O-])o2)o1,?,10.3µM*,-92.3*,7.31µM*,6.1,-71.8%
O=C(Nc1ccccc1Cl)c1ccc(-n2cccn2)c([N+](=O)[O-])c1,-6.4%,-15.5%,-83.2*,1.7%,0.0,10.8%
CC(C)(CO)NCc1c(OCc2ccc(Cl)cc2)ccc2ccccc12,-11.7%,?,-106.3*,?,-0.9,-17.7%
CN(C)c1nc(NCc2ccccc2)nc(N/N=C/c2cccc(Br)c2)n1,11.2µM*,7.31µM*,-4.6,5.8µM*,-12.9,3.55µM*
